Records with an inconclusive call do not appear. Where a call stands in place of a potency, no number is given. The source made the active and inactive calls. Calls come from the whole dose curve; as a rule, active = well fitted inhibition curve with a large enough effect; inconclusive = small, poorly fitted or top-dose-only effect; inactive = no such curve, though single readings can be large or run the other way.
Potency is the fitted concentration of half-maximal effect.

This test in a line: BET inhibitor-based combinations targeting novel dependencies in MECOM-rearranged (r) AML: UCSD-AML1 cell line (AID 2202235). Note: nearly all actives have a fitted effect of over 40% in size. The settings on record: UCSD-AML1 AML cells viability, CellTiter-Glo, 48 h; series mostly up to 46 µM. In short, it runs like this:
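Normalized to DMSO and empty-well controls, the luminescence data from CellTiter-Glo after 48 hr drug exposure were fitted across 11 concentrations. Reported metrics are area under the dose-response curve and its Z-transformed form.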
On the technique in general: Cellular ATP, detected with luciferase, serves as a proxy for viable cell number.
As for `O=C(O)[C@H](O)[C@@H](O)[C@H](O[C@@H]1O[C@H](CO)[C@H](O)[C@H](O)[C@H]1O)[C@H](O)CO`, the Potency result is “inactive”. Consider `CC(=O)SC[C@@H](C)C(=O)N1CCC[C@H]1C(=O)N[C@@H](Cc1ccccc1)C(=O)O`, for which the Potency result is “inactive”. The value for `CC1CNc2c(cccc2S(=O)(=O)N[C@@H](CCCN=C(N)N)C(=O)N2CC[C@@H](C)C[C@@H]2C(=O)O)C1` (some centres undefined) was “inactive”.

Consider `CC1(CN2CCC(n3c(=O)[nH]c4ccccc43)CC2)OCc2ccccc2-n2cccc21` (centres undefined), for which the Potency result was “inactive”. The value for `Cc1ccc(C(=O)Nc2ccc(CN3CCN(C)CC3)c(C(F)(F)F)c2)cc1C#Cc1cnc2cccnn12` was 2630 nM (active); that for `CCCCCCNC(=O)n1cc(F)c(=O)[nH]c1=O` was 7420 nM (active). To `O=C(O)[C@H](Cc1c[nH]c2ccccc12)N1C(=O)c2ccccc2C1=O` belongs 3320 nM (active); to `O=C(/C=C\n1cnc(-c2cc(C(F)(F)F)cc(C(F)(F)F)c2)n1)NNc1cnccn1`, 372 nM (active); to `Nc1nc(-c2nn(Cc3ccccc3F)c3ncccc23)nc(N)c1N1CCOCC1`, “inactive”. To `COc1ccc(-n2c(C)c([N+](=O)[O-])c3ccc(O)cc32)cc1` belongs “inactive”; to `Cc1ccc(S(=O)(=O)Nc2nc3ccccc3nc2Nc2ccc3nsnc3c2)cc1`, “inactive”; to `CC(C)C[C@H](NC(=O)[C@H](CCc1ccccc1)NC(=O)CN1CCOCC1)C(=O)N[C@@H](Cc1ccccc1)C(=O)N[C@@H](CC(C)C)C(=O)[C@@]1(C)CO1`, 41.7 nM (active). Turning to `Oc1ccc(C2CCN(c3ccnc4ccccc34)CC2)cc1O`, the Potency result was “inactive”.

`CC(=O)[C@H]1CC[C@H]2[C@@H]3CC=C4C[C@@H](O)CC[C@]4(C)[C@H]3CC[C@]12C`: the Potency result is “inactive”. To `Cc1ccsc1C(=CCCN1CCC[C@@H](C(=O)O)C1)c1sccc1C` belongs “inactive”; to `Oc1cc2c(cc1O)C1c3ccc(O)c(O)c3OCC1(O)C2` (centres undefined), 20900 nM (active).

As for `CN(CC(=O)N(Cc1ccc(C2CCCCC2)cc1)c1ccc(C(=O)O)c(O)c1)S(=O)(=O)c1c(F)c(F)c(F)c(F)c1F`, the Potency result is “inactive”. Consider `Cc1nc2cnc3ccc(C#Cc4cccnc4)cc3c2n1-c1ccc(C(C)(C)C#N)cc1`, for which the Potency was 296 nM (active). Regarding `C[C@]12CCC(=O)C=C1[C@@H]1C[C@@H]1[C@H]1[C@@H]3[C@@H]4C[C@@H]4[C@@]4(CCC(=O)O4)[C@@]3(C)CC[C@@H]12`, the Potency result was “inactive”. To `O=c1ccn([C@@H]2O[C@H](CO)[C@H](O)[C@@H]2F)c(=O)[nH]1` belongs “inactive”. Regarding `N#Cc1cc(NC(=O)Nc2nnc(-c3ccncc3)s2)ccc1-c1cn[nH]c1`, the Potency result is “inactive”. To `NS(=O)(=O)c1ccc(NC2=CC(=O)c3ccccc3C2=O)cc1` belongs “inactive”; to `CC(C)C[C@H](NC(=O)CNC(=O)c1cc(Cl)ccc1Cl)B1OC(=O)CC(CC(=O)O)(C(=O)O)O1` (some centres undefined), 166 nM (active); to `COc1cc(S(C)(=O)=O)ccc1Nc1nc2ccc(-c3ccc(NC(=O)[C@H](C)c4ccc(F)cc4)cc3)cn2n1`, 1320 nM (active). To `O=C(O)CCC1CCC(c2cc(F)ccc2F)(S(=O)(=O)c2ccc(Cl)cc2)CC1` (centres undefined) belongs “inactive”; to `O=C(O)c1cn(-c2ccc(F)cc2)c2cc(N3CCNCC3)c(F)cc2c1=O`, “inactive”.

For the compound `CC[C@@H]1C(=O)N(C)c2cnc(Nc3ccc(C(=O)NC4CCN(C)CC4)cc3OC)nc2N1C1CCCC1`, the Potency is 105 nM (active).

Consider `Nc1nc2[nH]cc(CCc3ccc(C(=O)N[C@@H](CCC(=O)O)C(=O)O)cc3)c2c(=O)[nH]1`, for which the Potency is 1050 nM (active).

With `c1coc(CNc2ncnc3nc[nH]c23)c1`, the Potency entry is “inactive”. For the compound `Cc1cccc(-c2nn(C(=S)Nc3ccccc3)cc2-c2ccnc3ccccc23)n1`, the Potency result was “inactive”. To `O=C1CN2Cc3c(ccc(Cl)c3Cl)N=C2N1` belongs “inactive”; to `C=C(C)[C@@H]1CC[C@]2(C)CC[C@]3(C)[C@H](CC[C@@H]4[C@@]5(C)CC[C@H](O)C(C)(C)[C@H]5CC[C@]43C)[C@@H]12`, “inactive”. To `COc1c(C)cnc(Cn2cnc3c(Cl)nc(N)nc32)c1C` belongs 209 nM (active); to `Cc1c(C)c2c(c(C)c1O)CCC(C)(COc1ccc(CC3SC(=O)NC3=O)cc1)O2` (centres undefined), “inactive”.

Values taken from PubChem BioAssay (NCATS).
